Laboratory results reported in ChEMBL document CHEMBL3988442, “University of Dundee, Small-Polar-MMV Screening Library” (2021).
About 13,000 (27%) of roughly 48,000 compounds showed an effect of 50% or more. The list shows a part of the results.

Each compound was assayed on Wolbachia pipientis (assay: Anti-Wolbachia Cell-Based Screen). Conditions: 5 µM.
Assay type: functional
Design: scale not given: in the data most compounds retested in dose-response had high values

Compared with `CCN1CCC(CNC(=O)C2(c3cccc(C)c3)CC2)C1` (stereo not drawn), `CCCN1CCC(CNC(=O)C2(c3ccccc3)CCC2)C1` (stereo not drawn) is higher in “Percent Effect” value: -3.143% for the first, 94.67% for the second.

Compared with `Cc1cc(CN2CCC(CNC(=O)C3(c4ccccc4)CC3)C2)[nH]n1` (stereo not drawn), `COc1ccccc1OC1(C(=O)O)CCN(c2ncccc2F)CC1` is lower in “Percent Effect” value: -1.817% for the first, -11.09% for the second.

First: Cc1cc(CNC(=O)CN2CCN(C(=O)OC(C)(C)C)CC2)ccc1F
Second: O=C(CN1CCN(CCO)CC1)NCCc1c(F)cccc1F
The “Percent Effect” value of the first is lower: -110.5% for the first, 0.9837% for the second.

First: Cn1c2ncccc2c(=O)n1CC(=O)NCCc1c(F)cccc1F
Second: Cn1c2ncccc2c(=O)n1CC(=O)Nc1ccc(F)c(F)c1
The “Percent Effect” value of the first is lower: 97.5% for the first, 107.1% for the second.

Compared with `Cc1ccc(CNC(=O)N2CCOCC2C2CC2)cc1F` (stereo not drawn), `Cc1ccc(CNC(=O)Cn2c(=O)c3cccnc3n2C)cc1F` is higher in “Percent Effect” value: -8.546% for the first, 105.8% for the second.

Compared with `O=C(NCCNc1ncccn1)NCCc1c(F)cccc1F`, `O=c1c2cccnc2cnn1CC(O)c1ccc(F)c(F)c1` (stereo not drawn) is lower in “Percent Effect” value: 4.613% for the first, -16.55% for the second.

Going from `O=C(CN1CCCCC1Cn1cncn1)NCCC1=CCCCC1` (stereo not drawn) to `Cc1nc2n(n1)CC(NCC(=O)NCCC1=CCCCC1)CC2` (stereo not drawn), the “Percent Effect” value rises from -14.45% to 18.92%.

Compared with `CS(=O)(=O)Cc1ccc(NC(=O)Cc2cccnc2)cc1F`, `CC(Cc1cccc(F)c1)C(=O)NS(=O)(=O)c1cnn(C)c1` (stereo not drawn) is lower in “Percent Effect” value: 17.36% for the first, -18.57% for the second.

First: Cn1c2ncccc2c(=O)n1CC(=O)NCCC1=CCCCC1
Second: Cl.Cn1nc(C2CCN(C(=O)Cc3ccsc3)CC2)c2cccnc21
The “Percent Effect” value of the first is lower: 106.1% for the first, 115.7% for the second.

First: CNC(=O)[C@@H]1C[C@H](N)CN1S(=O)(=O)c1cc(C)c(Cl)cc1C
Second: Cc1ccc(S(=O)(=O)N2CC[C@@H]3C[C@H](NC(=O)c4n[nH]cc4Cl)[C@@H]32)cc1
The “Percent Effect” value of the first is lower: 4.211% for the first, 97.43% for the second.

Going from `COc1ccncc1NCc1cscn1` to `COc1ccccc1OCCCc1cccc(C#N)n1`, the “Percent Effect” value falls from 0.2861% to -3.599%.

First: CSc1ccc(CN(CCO)Cc2nccn2C)cc1
Second: CN(Cc1nccn1C)S(=O)(=O)c1cccc(C#N)c1
The “Percent Effect” value of the first is lower: -0.296% for the first, 5.7% for the second.

First: Cc1cncc(C(=O)N2CCOc3nc(C)ccc32)c1
Second: Cc1nc(C2CCCN(C(=O)c3ccc(Cn4cccn4)o3)C2)no1 (stereo not drawn)
The “Percent Effect” value of the first is higher: 1.683% for the first, -2.072% for the second.

Going from `CCC(C)(NCC(=O)NC(=O)NC)c1nc(C)cs1` (stereo not drawn) to `CCS(=O)(=O)NCCNC(=O)N(Cc1ccc(C)o1)C(C)C`, the “Percent Effect” value falls from -8.328% to -16.03%.

Compared with `COc1cccc(C(C)N2CCN(S(C)(=O)=O)CC2)c1` (stereo not drawn), `CS(=O)(=O)NCCC(=O)N1CCN(S(=O)(=O)c2ccc(Br)cc2)CC1` is higher in “Percent Effect” value: -19.03% for the first, 3.27% for the second.

First: Cc1cccc2nc(CSCc3nnnn3C(C)C)cn12
Second: Cc1cccc2nc(CN3CCC(Cn4ccnn4)CC3)cc(=O)n12
The “Percent Effect” value of the first is lower: -17.34% for the first, -3.748% for the second.

Going from `CN(Cc1cccnc1)[C@@H]1CN(C(=O)c2ccoc2)[C@@H]2CCCO[C@H]12.O=C(O)C(F)(F)F.O=C(O)C(F)(F)F` to `CN(Cc1cccnc1)[C@@H]1CN(C(=O)c2ccno2)[C@@H]2CCCO[C@H]12.O=C(O)C(F)(F)F.O=C(O)C(F)(F)F`, the “Percent Effect” value falls from 116.4% to 103.3%.

Compared with `O=C(O)C(F)(F)F.O=C(c1ccoc1)N1CCO[C@]2(CCC[C@H]2COCc2cccnc2)C1`, `O=C(O)C(F)(F)F.O=C(c1ccoc1)N1CCO[C@]2(CCC[C@@H]2COCc2cccnc2)C1` is lower in “Percent Effect” value: 1.703% for the first, -7.34% for the second.

First: CN(Cc1cccnc1)[C@@H]1CN(C(=O)CC2CC2)[C@@H]2CCCO[C@H]12.O=C(O)C(F)(F)F.O=C(O)C(F)(F)F
Second: CN(Cc1cccnc1)[C@@H]1CN(C(=O)NC2CC2)[C@@H]2CCCO[C@H]12.O=C(O)C(F)(F)F.O=C(O)C(F)(F)F
The “Percent Effect” value of the first is higher: 108.9% for the first, 101% for the second.

Compared with `CN(C)[C@@H]1CN(C(=O)CCc2ccccc2)[C@@H]2CCCO[C@H]12.O=C(O)C(F)(F)F`, `CN(C)[C@@H]1CN(C(=O)c2ccc(C#N)cc2)[C@@H]2CCCO[C@H]12.O=C(O)C(F)(F)F` is lower in “Percent Effect” value: 98.44% for the first, 5.598% for the second.

Compared with `Cc1ccc(CN2C[C@@H](N(C)C)[C@H]3OCCC[C@H]32)o1.O=C(O)C(F)(F)F.O=C(O)C(F)(F)F`, `O=C(O)C(F)(F)F.O=C(O)C(F)(F)F.c1coc(CN2CCCC3(COCCN(Cc4c[nH]nn4)C3)C2)c1` (stereo not drawn) is higher in “Percent Effect” value: -10.94% for the first, -3.131% for the second.

Compared with `COc1cccc(Nc2nc(C3CCCNC3)c3ccccn23)c1.Cl` (stereo not drawn), `COc1cccc(Nc2nc(C3CCNCC3)c3ccccn23)c1.Cl` is lower in “Percent Effect” value: 104.7% for the first, 85.66% for the second.

Going from `COc1ccc(OC)c(C2CCN(Cc3nc(C)n4ccccc34)C2)c1` (stereo not drawn) to `Cc1cc(C)c(Cn2cncn2)cc1CN1CC[C@H](CO)[C@@H](O)C1`, the “Percent Effect” value falls from 11.21% to 2.193%.

First: Cn1cc(CCCNC(=O)NC2CCN(CC(F)(F)F)C2=O)cn1 (stereo not drawn)
Second: Cc1nc(CN2C[C@@H]3CN(C(=O)c4ccco4)C[C@@H]3C2=O)cs1.O=C(O)C(F)(F)F
The “Percent Effect” value of the first is higher: -5.145% for the first, -11.8% for the second.

Going from `Cc1ncc(CNC(=O)c2oc3ccccc3c2CN(C)C)s1` to `Cc1nc(CC(=O)N2CCC(c3nn(C)c4ncccc34)CC2)cs1.Cl`, the “Percent Effect” value rises from -2.973% to 92.52%.

First: Cn1cnnc1S(=O)(=O)C1CCN(C(=O)c2cccs2)CC1
Second: Cn1nc(C2CCN(C(=O)c3cccs3)CC2)c2cccnc21
The “Percent Effect” value of the first is lower: -12.26% for the first, 107.6% for the second.

Going from `N#Cc1cccnc1N1CCN(C(=O)c2cccs2)CC1` to `CCc1nc(C)sc1C(=O)N1CCN(c2ncccc2C)CC1`, the “Percent Effect” value rises from -4.28% to 34.17%.

Compared with `COC1CCN(C(=O)Cc2csc(-c3ncccn3)n2)CC1`, `Cl.Cn1nc(C2CCN(C(=O)Cc3cccc(F)c3)CC2)c2cccnc21` is higher in “Percent Effect” value: -12.9% for the first, -4.432% for the second.

Going from `CN1CCN(C(=O)Cc2ccsc2)Cc2cccnc21.O=C(O)C(F)(F)F` to `Cc1nc(CN2CCN(Cc3ccoc3)Cc3cccnc32)cs1.O=C(O)C(F)(F)F.O=C(O)C(F)(F)F.O=C(O)C(F)(F)F`, the “Percent Effect” value rises from -3.335% to 3.214%.

Compared with `c1ccc(NCc2cn3c(n2)CN(Cc2ccoc2)CC3)nc1`, `Cc1nc(CN2CCC23CCN(Cc2ccoc2)CC3)cs1` is higher in “Percent Effect” value: 6.648% for the first, 97.06% for the second.

Going from `FC(F)(F)CCc1ccnc(N2CCN(CCc3ccncc3)CC2)n1` to `O=C(Nc1cccc(F)c1)NC1CCN(Cc2ccncc2)CC1`, the “Percent Effect” value rises from -22.6% to -11.06%.

First: CC(C)N1CCC(N2CCN(C3CCC3)CC2CCO)CC1 (stereo not drawn)
Second: N#Cc1ccc(OC2CCN(C(=O)COCC3CCCO3)CC2)cc1 (stereo not drawn)
The “Percent Effect” value of the first is higher: 3.855% for the first, -13.18% for the second.

Going from `Cc1nc(CN2C(=O)CC[C@@H]3[C@H]2CCN3C(=O)c2ccc[nH]2)cs1` to `Cc1nc(CN2CCC3(C2)CN(C(=O)c2ccc[nH]2)C3)cs1`, the “Percent Effect” value rises from -9.626% to 122.8%.

Going from `O=C(c1ccc[nH]1)N1CC2(CCN(c3nccs3)C2)C1` to `Cc1nc(CN2CCOC3(CCCN(c4nccs4)C3)C2)cs1` (stereo not drawn), the “Percent Effect” value rises from -14.28% to -8.721%.

First: Cc1nc(CN2CCC23CCN(C(=O)c2ccco2)CC3)cs1
Second: Cc1nc(CN2CCC23CCN(Cc2ccco2)CC3)cs1
The “Percent Effect” value of the first is lower: 98.46% for the first, 101.3% for the second.

First: Cc1nc(CN2C(=O)CCC23CCN(c2ncccc2C)CC3)cs1
Second: Cc1nc(CN2C(=O)CCC23CCN(Cc2ccco2)CC3)cs1
The “Percent Effect” value of the first is lower: 91.84% for the first, 111.9% for the second.

First: Cc1nc2c(c(N3CCN(Cc4ccco4)CC3)n1)CCNCC2
Second: Cc1nc(CN2CCC3(C2)CN(Cc2ccco2)C3)cs1
The “Percent Effect” value of the first is lower: 3.397% for the first, 129% for the second.

Compared with `Cc1nc(CN2CCOCC23CCN(c2ccc(C#N)cc2)CC3)cs1.O=C(O)C(F)(F)F`, `O=C1CCC2(CCCN(c3ncc(F)cn3)CC2)N1Cc1ccccc1` (stereo not drawn) is higher in “Percent Effect” value: -24.99% for the first, -5.866% for the second.

Going from `COc1cccc(C(=O)Nc2ccc(OCCC(N)=O)cc2)c1OC` to `COCCN(Cc1noc(-c2ccc(OC)cc2)n1)C1CC1`, the “Percent Effect” value rises from 3.494% to 20.29%.

Going from `Cc1cnn(CCC(=O)NS(=O)(=O)N2CCCc3ccccc32)c1` to `Cc1ccc(S(=O)(=O)N2C[C@H]3C[C@H](NC(=O)c4ccnn4C)[C@H]3C2)cc1`, the “Percent Effect” value falls from 4.859% to -12.92%.

Compared with `CCOCC1CN(C(=O)c2ccsc2)Cc2nn(C)cc21` (stereo not drawn), `CCn1cnnc1C1CCN(C(=O)c2ccc(OC(C)C)nc2)CC1` is higher in “Percent Effect” value: -7.597% for the first, 106.8% for the second.

First: CCn1cnnc1C1CCN(C(=O)c2ccc(C(=O)OC)s2)CC1
Second: CCn1cnnc1C1CCN(C(=O)c2cnc(C3CC3)s2)CC1
The “Percent Effect” value of the first is higher: -1.592% for the first, -9.527% for the second.

Compared with `CCn1cnnc1C1CCN(C(=O)c2cnn(C(C)(C)C)c2)CC1`, `Cn1c(C2CC2)nc2c1CCN(CC(=O)Nc1nncs1)C2` is lower in “Percent Effect” value: 107% for the first, -1.4% for the second.

First: Cn1nc(C(=O)N2CCCCC2c2nc3cc(F)ccc3[nH]2)ccc1=O (stereo not drawn)
Second: Cc1ccc(S(=O)(=O)N2CC[C@@H]3C[C@H](NC(=O)c4[nH]ncc4Br)[C@@H]32)cc1
The “Percent Effect” value of the first is lower: 6.226% for the first, 95.45% for the second.

Going from `c1cn2c(n1)CNCC(COCC1CC1)C2` (stereo not drawn) to `Cc1ccc(S(=O)(=O)N2C[C@H]3C[C@H](NC(=O)c4ccn(C)n4)[C@H]3C2)cc1`, the “Percent Effect” value rises from -6.113% to 0.5687%.

Compared with `Cc1ccc(S(=O)(=O)N2C[C@@H]3C[C@@H](NC(=O)C(C)(C)C)[C@@H]3C2)cc1`, `Cc1ccc(S(=O)(=O)N2CC[C@@H]3C[C@H](NC(=O)c4ccncc4)[C@@H]32)cc1` is higher in “Percent Effect” value: -7.611% for the first, 124.2% for the second.

For `COC(=O)[C@@H]1Cc2ncn(C)c2CN1S(=O)(=O)c1ccc(C)cc1`, the “Percent Effect” value was -10.72%.
